# Source: PubChem BioAssay AID1347416 (National Center for Advancing Translational Sciences (NCATS), 2020)
# Hit rate of the full screen: of about 4,100 compounds, about 1,600 (39%) were called active. Not shown: some 25% with an inconclusive outcome. Calls come from the whole dose curve; as a rule, active = well fitted inhibition curve with a large enough effect; inconclusive = small, poorly fitted or top-dose-only effect; inactive = no such curve, though single readings can be large or run the other way. The list shows a part of the results.
# Test: qHTS Validation assay for Inhibitors of Plasmodium falciparum Dd2 growth in vitro; note: nearly all actives have a fitted effect of over 70% in size
# Conditions: P. falciparum Dd2 in RBCs, SYBR Green growth, 72 h; series mostly up to 28.7 µM; activity change, negative = inhibition: at the top concentration
# Source text: Malaria, a parasitic disease spread to humans through the bite of a Plasmodium infected Anopheles mosquito, continues to be a global health burden affecting millions of people, with an estimated 228 million cases and 405,000 deaths in 2018. Concerns about safety and limitations of current antimalarial treatments strongly emphasize the need to develop new therapeutic options. The scarce number of chemotypes and validated drug targets with efficacy against the liver stage, have hindered development of new antimalarials. To address this, a chemoprophylactic drug discovery effort was conducted through a combined phenotypic high-throughput asexual blood stage and liver stage screen, providing a robust foundation to identify liver-stage active lead chemotypes. Compounds were initially screened against Plasmodium falciparum Dd2 strain parasites using a in vitro SYBRGreen-1 based 72 hr proliferation assay to identify novel chemotypes to advance to liver stage assays. NIH/NCATS Early Translation Branch Assay Submitter (PI): Anton Simeonov Ph.D.
# […] Assay Protocol: PROTOCOL TABLE (as described by Inglese et al., 2007) SEQUENCE No. (e.g., 1, 2, 3, etc.); PARAMETER (e.g., Cells, Incubation, Reagent, etc.); VALUE; DESCRIPTION SEQUENCE, Parameter, Description 1; Reagent; 3 uL complete malaria growth medium, 1536 TC treated Black clear bottom plate 2; Controls; 23 nL positive control artesunate (300 nM final) to column 1; Neutral control DMSO to columns 2-4 3; Compound; 23 nL of compounds in dose response concentration (29 uM to 0.5 nM final) 4; Reagent; 5 uL malaria infected red blood cells (2.5% hematocrit final, 0.3% parasitemia 5; Time; 72 hours at 37C (5% O2, 5% CO2, 90% N2; 95% Rh) 6; Reagent; 2 uL lysis buffer/SYBRGreen-1, 25 sec shake immediately following dispense 7; Time; ~16 hours at 37C (5% O2, 5% CO2, 90% N2; 95% Rh) 8; Detector; EnVision (PerkinElmer) bottom read at 485/14nm excitation and 535/25 nm emission NOTES (numbers refer to sequence above): 1; Complete Malaria Growth Media: 1X RPMI-1640 w/L-glutamine, 5.5g/L Albumax II, 367 uM Hypoxanthine, 25 mM HEPES, 0.25% Sodium Bicarbonate, 35 uM Gentamicin sulfate 2; Controls were added using the Kalypsis Pintool (Wako USA) equipped with 1536 pinhead 3; Compounds were added in a 7-point, titration with a high final concentration of 29 uM by Pintool from seven inter-plate titrations of library plates and two DMSO control plates at the beginning and end (see Yasgar et al., 2008). 4; Red blood cells infected with Plasmodium falciparum Dd2 parasites were used. 6; Lysis buffer: 20 mM Tris-HCl, 10 mM EDTA, 0.16% Saponin, 1.6% Triton-X, 10X SYBR Green. REFERENCE: Inglese J, Shamu CE, Guy RK. 2007. Reporting data from high-throughput screening of small-molecule libraries. Nat Chem Biol. doi:10.1038/nchembio0807-438 Yasgar A, Shinn P, Jadhav A, Auld D, Michael S, Zheng W, Austin CP, Inglese J, Simeonov A. 2008. Compound Management for Quantitative High-Throughput Screening. J Lab Autom 13:79-89. doi:10.1016/j.jala.2007.12.004
# % is set by controls: 0 for no effect and ±100 for the full control effect; potency is the fitted concentration of half-maximal effect.
SMILES,"activity change, negative = inhibition",Potency
Nc1ccc2oc(-c3ccc4nc[nH]c4c3)nc2c1,–,13.3 µM (active)
CCCCn1c2c(c(=N)c3c1CCC3)CCC2,–,8.41 µM (active)
O=C(NCc1ccc(F)cc1)C1(CCO)CC12CCOCC2 (centres undefined),10.9% (inactive),–
Cc1cc(O)c(-c2cc(C(=O)Nc3ccc(S(=O)(=O)N4CCOCC4)cc3)[nH]n2)cc1C,–,1.68 µM (active)
CCCc1nc2ccc(NC(=O)c3cccs3)cc2c(=O)n1Cc1ccc(Cl)cc1,–,8.41 µM (active)
CCc1ccc(NC(=O)C2CCN(C(=O)c3nnn4cc(C)[nH]c(=O)c34)CC2)cc1,30.5% (inactive),–
CN(C)CCNC(=O)c1cc(-c2ccccc2F)cc2c1OCCN2Cc1cccnc1,–,6.85 µM (active)
Cn1nc(C(F)(F)F)c(-c2ccc(F)cc2)c1NC(=O)Nc1ccc(F)cc1,–,1.88 µM (active)
Cn1c(=S)c2[nH]c(SCCN3CCCC3)nc2n(C)c1=O,-13.5% (inactive),–
CN1CCN(c2cc(=O)c3ccnc(-c4cn[nH]c4)c3o2)CC1,14.8% [at 43.1 µM] (inactive),–
O=C(O)C[C@@H]1CCN(C(=O)C2CCCCC2)C[C@@H]1CCN1CCOCC1,0% [at 43.1 µM] (inactive),–
Cc1ccc(CN2CCc3nc(C4CC4)nc(-c4ccc(O)cc4)c3CC2)cc1,–,4.73 µM (active)
OC(c1cc(-c2ccc(C(F)(F)F)cc2)nc(C(F)(F)F)c1)C1CCCCN1 (centres undefined),–,0.15 µM (active)
O=C(Cn1ccn2nc3c(c2c1=O)CCCCC3)NCc1ccccc1Cl,28.4% (inactive),–
COc1ccc2[nH]c(C[C@@H]3C[C@@H](C(C)C)[C@H](CNCc4cccnc4)C=C3C)nc2n1,–,19.3 µM (active)
CCN(CC)S(=O)(=O)c1ccc(NC(=O)CCc2c(C)nc3cc(-c4ccc(Cl)cc4)nn3c2C)cc1,–,4.73 µM (active)
COc1ccc(CC(=O)NCc2cc(C)cc3c(C)c(C)[nH]c23)c(OC)c1,–,8.41 µM (active)
Cc1cccc(C(=O)NC2CCN(c3cc(-c4ccc(Cl)cc4)[nH]n3)C2)c1 (centres undefined),-19.2% (inactive),–
Cc1cccc(CC(=O)N2CCC3(CC2)CC(O)CCO3)c1 (centres undefined),22.4% (inactive),–
Cc1noc(C)c1-c1nccc2c(=O)cc(N(C)c3ccccc3)oc12,–,17.2 µM (active)
CCc1ccc(OCC(=O)Nc2ccc(-c3nc4ncccc4o3)cc2)cc1,-15.8% (inactive),–
CNCC(=O)N1C[C@@H](C(=O)O)[C@H](c2ccccc2)C1,41.5% (inactive),–
CC1CCN(C(=O)c2cc3c(s2)CCC(C(=O)NCCCN2CCOCC2)C3)CC1 (centres undefined),-2.69% (inactive),–
Cc1ccc(Cl)cc1NC(=O)c1cc(S(=O)(=O)N2CCOCC2)cn1C,-14.4% (inactive),–

SMILES,"activity change, negative = inhibition",Potency
CN(C)CCCNc1ccc(-c2cc(Nc3cccc(Cl)c3)ncn2)cn1,–,9.44 µM (active)
Cc1cccc(N(C)S(=O)(=O)c2nnc(NC(=O)C(C)Oc3ccccc3)s2)c1 (centres undefined),-12.3% (inactive),–
Oc1ccc(Cl)cc1-c1cc(C(F)(F)C(F)F)nc(-c2ccccc2)n1,–,0.842 µM (active)
Cc1cc(C)cc(N2C(N)=NC(N)=NC2c2cccc(Cl)c2)c1 (centres undefined),-28.9% (inactive),–
Cc1ccc(NC(=O)c2cnc(-c3ccccc3)nc2-c2ccncc2)c(Br)c1,–,9.44 µM (active)
Cc1ccc2c(c1)c(C(=O)N1CCC3(CCNC(=O)CC3)CC1)nn2C,46.6% (inactive),–
COc1ccc(-c2oc3ccccc3c2C#Cc2cncn2C)cc1,–,1.06 µM (active)
CNS(=O)(=O)c1cn(CC(=O)N2CCN(c3ccc(C(C)=O)cc3)CC2)cc1S(=O)(=O)NC,41.4% (inactive),–
O=C(Nc1ccc(C(=O)OC[C@@H]2CCCN3CCCC[C@H]23)cc1)c1cccc(Br)c1,–,6.68 µM (active)
COc1cccc(-c2ccc3c(n2)CNC(=O)CO3)c1,-22.2% [at 57.5 µM] (inactive),–
Cc1nc2c(c(-c3ccc(O)cc3)n1)CN(C(=O)c1cccc(Cl)c1)CC2,1.23% (inactive),–
CN(C)C(=O)C1CN(C(=O)Nc2cccc(Br)c2)CC12CCOCC2 (centres undefined),8.32% (inactive),–
COc1cc(C(=O)NC2CCCc3c2[nH]c2c(Cl)cccc32)cc(OC)c1OC (centres undefined),–,2.11 µM (active)
O=c1cc(N2CCOCC2)oc2c(N3CCN(c4ccccn4)CC3)nccc12,-7.02% [at 43.1 µM] (inactive),–
O=C(c1ccc2c(c1)OCO2)N1CCC2(CC1)COc1ccccc1CN2,–,5.31 µM (active)
Cn1c(=O)c2nc(SCC(=O)Nc3ccc(Cl)c(Cl)c3)n(C)c2n(C)c1=O,26.8% (inactive),–
C[C@@H](c1ccccc1)N1C(=O)[C@@H]2CN(C(=O)c3cccnc3)CCN2C1=O,37.2% [at 43.1 µM] (inactive),–
CCOC(=O)N1CCc2c(sc3c2c(=O)n(CCc2ccccc2)c(=O)n3Cc2c(F)cccc2Cl)C1,–,2.66 µM (active)
CN(C)CC(CCC(CN(C)C)C(O)(c1ccccc1)c1ccccc1)C(O)(c1ccccc1)c1ccccc1 (centres undefined),–,2.11 µM (active)
COc1ccc(C(=O)Nc2cccc(-c3nnc4n3CCCC4)c2)cc1F,-19% (inactive),–
CC(C)OC(=O)c1cccc(NC(=O)Cn2nnc3sc4c(c3c2=O)CCCC4)c1,-28.7% (inactive),–
CCc1cccc2c(C(CC(=O)N3CCC(C)CC3)c3cccc(C)c3)c[nH]c12 (centres undefined),–,4.73 µM (active)
CC(C)OCc1cc(CN2CCN(c3cccc(C(F)(F)F)c3)CC2)c(O)c2ncccc12,–,6.68 µM (active)
CCOC(=O)c1c(C)c(-c2ccccc2)n(CC(=O)NC2CCCCCC2)c1C,-7.27% (inactive),–

SMILES,"activity change, negative = inhibition",Potency
CN(Cc1ccccc1)Cc1ccccc1OCC(O)CN1CCCCC1 (centres undefined),–,1.5 µM (active)
CCN(CC)C(=O)C(C)[C@@H]1CC[C@@]2(C)CC[C@H](NC(=O)c3cnccn3)[C@@H](C)[C@@H]2[C@H]1O (some centres undefined),-37% [at 43.1 µM] (inactive),–
CCCNC(=O)N1CCCCCNC(=O)CC1c1ccccc1 (centres undefined),3.59% (inactive),–
CC(C)NC(=O)N1CCN(S(=O)(=O)c2ccccc2)[C@@H](C(=O)N[C@H](Cc2c[nH]c3ccccc23)C(N)=O)C1,15.9% (inactive),–
Cc1cccc(Nc2cc(C)c3c(O)cccc3n2)c1C,–,4.73 µM (active)
O=c1c2ccccc2c(C=Nc2cccc(S(=O)(=O)NC3=NCCCCC3)c2)c(O)n1Cc1ccccc1,–,13.3 µM (active)
Cc1ccccc1C(=O)N1CCC(c2nc3ccccc3s2)CC1,1.54% (inactive),–
CCOc1ccc2ncc3c(-c4ccccc4)nn(CC(=O)Nc4cccc(F)c4)c3c2c1,67.4% (inactive),–
Cc1ccc(NC(=O)Cn2c(=O)n(-c3ccc(C)cc3)c(=O)c3ccc(C(=O)NCc4ccccc4Cl)cc32)cc1,–,5.31 µM (active)
CC(C)[C@@H]1CN(S(=O)(=O)c2ccc(Cl)cc2Cl)C[C@H]1N(C)C,–,6.68 µM (active)
Cc1ccc(C(=O)N2CCc3cc(CNC(=O)CCc4ccccc4)ccc32)cc1,-22.1% (inactive),–
COC(=O)c1cnn(-c2ccc(C(=O)Nc3ccc(OC(F)(F)F)cc3)cc2)c1N,–,4.73 µM (active)
CCCc1nnc([C@H]2CCN(C(=O)c3ccccc3)C2)o1,-19.5% [at 57.5 µM] (inactive),–
COc1ccc(C(=O)N2CCCC(O)(CN3CCCC3)C2)cc1Cl (centres undefined),-13.3% (inactive),–
CCCCN(C(=O)c1ccco1)c1nnc(-c2cc(OC)c(OC)c(OC)c2)s1,–,2.99 µM (active)
COc1ccc(NC(=O)N2CCCC(Cn3cnc4cccnc43)C2)cc1Cl (centres undefined),25.8% (inactive),–
O=C1C(c2ccc(C(F)(F)F)cc2)=C(Nc2ccc(Cl)cc2)c2ccccc21,–,1.5 µM (active)
Cc1cccn2c(=O)c3cc(C(=O)NC4CCCC4)c(=N)n(CCc4ccccc4)c3nc12,–,1.88 µM (active)
O=C(N/N=C(\CC(=O)c1cccs1)C(F)(F)F)c1ccncc1,13% (inactive),–
Cc1ccccc1NC(=O)c1c(NC(=O)c2cccs2)sc2c1CCC(C)C2 (centres undefined),-9.18% (inactive),–
CCOC(=O)Cn1c(=NC(=O)C2CC2)sc2c(C)cc(C)cc21,-25.1% (inactive),–
COc1ccc(C(=O)N2CCC3(CC2)CC(C(C)C)=NO3)cc1,31.2% [at 43.1 µM] (inactive),–
CCC(=O)N(C1=C(NC(C)C)C(=O)c2ccccc2C1=O)C(C)C,–,2.37 µM (active)
COCCN1C(=O)CCC2(CNC(=O)CCc3nc4ccccc4[nH]3)CCCC=C12 (centres undefined),12.1% (inactive),–

SMILES,"activity change, negative = inhibition",Potency
O=C(COc1ccc(F)cc1)N1CCC(c2noc(-c3ccncc3)n2)C1 (centres undefined),-28.6% (inactive),–
O=C(Nc1ccccc1OCc1cc(=O)n2ccccc2n1)Nc1ccccc1C(F)(F)F,64.6% (inactive),–
CCOc1ccc(NC(=O)c2cnn3c2NC(c2cccc(OC)c2)=CC3c2ccccc2)cc1 (centres undefined),–,4.73 µM (active)
O=C(c1cccs1)N1CCCCCC1CN1CCCC1 (centres undefined),–,10.6 µM (active)
CC(C)(C)c1ccc(OCCn2ccccc2=O)cc1,-19.2% (inactive),–
O=c1cc(-c2ccccc2)c2ccc3c(c2o1)CN(Cc1cccc(Cl)c1)CO3,–,0.842 µM (active)
CN(C(=O)Cn1c(=O)n(Cc2ccc(C(=O)NCc3ccc4c(c3)OCO4)cc2)c(=O)c2ccccc21)c1ccccc1,6.13% (inactive),–
CCc1ccc(CN(C(=O)c2nc(SC)ncc2Cl)C2CCS(=O)(=O)C2)cc1 (centres undefined),-8.57% (inactive),–
CC(C)=NOC(=O)c1c(C)noc1-c1snnc1C,–,6.68 µM (active)
CCc1ccc(S(=O)(=O)Nc2cc(-c3cn4ccccc4n3)ccc2C)cc1,-25.2% (inactive),–
COc1cc(NC(=O)c2cc(-c3cccs3)on2)c(OC)cc1Cl,4.63% (inactive),–
CCN(C(=O)c1cc2cc(Br)cc(OC)c2oc1=O)c1ccccc1,4.88% (inactive),–
COc1cccc(-c2cc3c(=O)n(CCNC(=O)COc4ccc(F)cc4)ccn3n2)c1,10.4% (inactive),–
COc1ccc([S+](=O)([O-])N2CCC(N3Cc4cccn4C3=O)CC2)cc1,34.9% (inactive),–
Oc1ccc(-c2ccccc2)cc1CN1CCCCCC1,–,0.266 µM (active)
CN(C)Cc1cc(CC2(NCc3ccc(C#N)cc3)COC2)no1,20.6% [at 43.1 µM] (inactive),–
COc1cc(Cl)ccc1C(=O)N1CC[C@@](C)(O)[C@@H](O)C1,43% (inactive),–
CC(C)NC(=O)N1Cc2[nH]cnc2C[C@H]1C(=O)NCc1ccc(Cl)cc1,13.3% [at 43.1 µM] (inactive),–
COc1ccccc1CNC[C@H]1O[C@H](Cc2cc(CN(C)Cc3ccccc3)on2)CC[C@@H]1O,–,2.99 µM (active)
COc1cc(C(=O)Nc2ccc3nc(N4CCN(C)CC4)cc(C)c3c2)cc(OC)c1OC,–,3.35 µM (active)
Cc1nonc1CC(=O)N1CCCC(CNS(=O)(=O)c2cccs2)C1 (centres undefined),47.9% (inactive),–
CN(C)c1cccc(-c2nccc3c(=O)cc(-c4cn[nH]c4)oc23)c1,-2.52% [at 43.1 µM] (inactive),–
